Peg3 prom inh = Peg3 promoter-driven luciferase inhibitors, primary screen, cell-based, HeLa, luciferase luminescence | HeLa PEG-Prom luciferase reporter, overnight | inhibition, % at 20 µM | hit rate 1.7% among 360,000;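 active = inhibition of at least 50% at 20 µM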
PAX8 reporter = inhibitors of PAX8-driven TPO luciferase reporter, primary screen, RMG-I cells, single concentration. SteadyGlo, 24 h. inhibition, % at 12.6 µM. hit rate 1.2% among 360,000. AID 652154, 2013;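 active = mean replicate inhibition at least 60% with every replicate also reaching 60%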;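 also: luciferase light reporting Pax8 driven TPO promoter activity; plate controls were median of neutral control wells for no effect and mitoxantrone controls for full effect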
Shn3 3UTR inh = reduction of Shn3 3'UTR firefly luciferase signal, primary screen, Schnurri-3 inhibitor project, cell-based, Clone20 osteoblasts, set 2. Clone20 osteoblast Shn3 3'UTR firefly luciferase, 24 h. inhibition, % at 12.5 µM. hit rate 0.52% among 360,000;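 active = mean inhibition of at least 75% with every replicate also reaching 75%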;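 also: 0% = median of neutral control wells and 100% = pilot-screen positive control compound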
ABHD5 PLIN5 PPI = ABHD5-PLIN5 interaction inhibitors, primary screen, cell lysate, split luciferase complementation, luminescence; Split G. princeps luciferase complementation, 4 h; inhibition, % at 4 µM; hit rate 0.78% among 360,000;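 active = inhibition above the mean inhibition across every tested compound plus 3 SD, cut at about 22% in these data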;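 also: 0% = DMSO only wells and the 100% control is not disclosed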
Target sequence (Q00G26 whole entry, looked up): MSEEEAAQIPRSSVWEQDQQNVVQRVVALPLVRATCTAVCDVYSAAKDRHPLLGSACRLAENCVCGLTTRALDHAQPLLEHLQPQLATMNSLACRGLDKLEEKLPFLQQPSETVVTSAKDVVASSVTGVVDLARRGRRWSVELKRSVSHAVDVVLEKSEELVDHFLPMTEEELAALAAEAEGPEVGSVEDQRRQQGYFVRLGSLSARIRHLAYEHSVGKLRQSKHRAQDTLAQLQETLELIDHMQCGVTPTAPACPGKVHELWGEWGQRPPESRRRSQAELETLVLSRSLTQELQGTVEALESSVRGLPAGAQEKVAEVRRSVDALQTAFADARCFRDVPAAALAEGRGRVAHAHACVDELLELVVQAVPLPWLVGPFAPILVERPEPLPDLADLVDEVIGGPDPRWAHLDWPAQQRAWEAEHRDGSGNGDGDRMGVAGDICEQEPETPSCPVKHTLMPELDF
Target sequence (Q8WTS1 whole entry, looked up): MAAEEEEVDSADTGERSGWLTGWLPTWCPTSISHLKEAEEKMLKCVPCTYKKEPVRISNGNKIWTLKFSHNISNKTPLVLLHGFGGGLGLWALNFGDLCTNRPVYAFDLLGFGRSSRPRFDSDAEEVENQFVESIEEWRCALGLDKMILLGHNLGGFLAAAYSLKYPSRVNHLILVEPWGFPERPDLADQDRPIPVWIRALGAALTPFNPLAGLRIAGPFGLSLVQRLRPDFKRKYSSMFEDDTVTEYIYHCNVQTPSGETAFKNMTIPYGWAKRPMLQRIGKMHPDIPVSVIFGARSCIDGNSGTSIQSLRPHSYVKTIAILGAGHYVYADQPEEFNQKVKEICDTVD
EWS-Fli inh = EWS/Fli-driven NR0B1 reporter inhibitors, primary screen, A673 cells, NR0B1 luciferase, luminescence, MLPCN library | viability-normalised | inhibition, % at 12.6 µM | hit rate 0.67% among 350,000;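 active = mean inhibition of at least 50% after viability correction, with every replicate also passing that limit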;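 also: firefly luciferase signal divided by Alamar Blue viability fluorescence both relative to DMSO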
TRPM1 prom inh = inhibitors of MITF-dependent TRPM1 promoter reporter, primary screen, cell-based, SK-MEL-5, single point, luciferase. SK-MEL-5 TRPM1 promoter luciferase, 24 h. inhibition, % at 12.5 µM. hit rate 0.83% among 330,000. AID 488899, 2010;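 active = mean inhibition across replicates of 60% or more, whatever share of single replicates reaches that level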
* hit, by the source's call; ! = not confirmed by another sample. A selection: hits, their analogues and other compounds. The true share with any hit is near 3%.

COc1ccc(CCNc2c3ccccc3nc3ccccc23)cc1OC was read as Peg3 prom inh 73*, PAX8 reporter -66, Shn3 3UTR inh 26, ABHD5 PLIN5 PPI 0, EWS-Fli inh 28 and TRPM1 prom inh 21.
Screening COC(=O)c1ccsc1NC(=O)CCS(=O)(=O)c1ccc(Cl)cc1 returned Peg3 prom inh 21, PAX8 reporter 83*, Shn3 3UTR inh 3, ABHD5 PLIN5 PPI -6, EWS-Fli inh -10 and TRPM1 prom inh 3.
Screening CC=Cc1ccc2n(c1=O)C[C@H]1[C@H](CO)[C@@H](C(=O)Nc3ccccc3)N(CC)[C@@H]21 (mixture of isomers) returned EWS-Fli inh -34.
For CCCC(=O)Nc1ccc2c(c1)C(=O)N(C)C[C@H](OC)[C@H](C)CN(Cc1ccccc1)[C@H](C)CO2 the results were EWS-Fli inh 0.
For O=C(Nc1ccccc1C(=O)NCc1ccco1)Nc1cccc2ccccc12 the results were Peg3 prom inh -2, PAX8 reporter 61*, Shn3 3UTR inh 9, ABHD5 PLIN5 PPI 3, EWS-Fli inh 8 and TRPM1 prom inh 2.
CN(C)c1nc2c(N)ncnc2n1C1OC(CO)C(O)C1O (stereo not given) was read as Peg3 prom inh 5, PAX8 reporter 5, Shn3 3UTR inh 5, ABHD5 PLIN5 PPI -1, EWS-Fli inh 5 and TRPM1 prom inh -1.
For COc1ccc(S(=O)(=O)N(C)C[C@H]2OCCCC[C@@H](C)Oc3ccc(NS(=O)(=O)c4c(C)noc4C)cc3C(=O)N([C@H](C)CO)C[C@H]2C)cc1 the results were PAX8 reporter 77* and EWS-Fli inh 6.
`C[C@@H]1CN([C@@H](C)CO)C(=O)c2cc(NS(=O)(=O)c3ccccc3)ccc2O[C@@H]1CN(C)CC1CC1` gave PAX8 reporter -7 and EWS-Fli inh -9.
For Cc1cc(C(=O)COC(=O)c2ccc[nH]c2=O)c(C)n1C the results were Peg3 prom inh -59, PAX8 reporter 32, Shn3 3UTR inh -35, ABHD5 PLIN5 PPI 0, EWS-Fli inh -14 and TRPM1 prom inh -40.
Cc1ccc(S(=O)(=O)Nc2ccc3c(c2)CC(=O)N([C@H](C)CO)C[C@H](C)[C@@H](CN(C)Cc2ccc(Cl)c(Cl)c2)O3)cc1 was read as PAX8 reporter 82* and EWS-Fli inh 10.
Cn1c(=O)c2[nH]c(CCCCCCCCc3nc4ccccc4[nH]3)nc2n(C)c1=O was read as Peg3 prom inh 23, PAX8 reporter 9, Shn3 3UTR inh 86*, ABHD5 PLIN5 PPI 2, EWS-Fli inh -4 and TRPM1 prom inh 3.
`C[C@@H]1CCCCO[C@H](CN(C)S(=O)(=O)c2ccc(F)cc2)[C@@H](C)CN([C@H](C)CO)C(=O)c2cc(NC(=O)Nc3ccc(C(F)(F)F)cc3)ccc2O1` gave Peg3 prom inh 20, PAX8 reporter 74*!, Shn3 3UTR inh 12, ABHD5 PLIN5 PPI -7 and EWS-Fli inh 7.
Cc1cc2c(c(=O)n1Cc1cccnc1)C(c1ccccc1)C(C#N)=C(N)O2 (stereo not given) was read as Peg3 prom inh 11, Shn3 3UTR inh 0, ABHD5 PLIN5 PPI -2 and TRPM1 prom inh -3.
`O=C(CCl)N=c1sccn1Cc1cccc2ccccc12` gave Peg3 prom inh 34, PAX8 reporter 111*, Shn3 3UTR inh 11, ABHD5 PLIN5 PPI 7, EWS-Fli inh 34 and TRPM1 prom inh 53.
`C[C@@H]1CN([C@@H](C)CO)C(=O)c2c(c3ccccc3n2C)-c2ccccc2CO[C@H]1CN(C)S(=O)(=O)c1ccccc1F` gave PAX8 reporter 84* and EWS-Fli inh 17.
Screening C[C@@H]1CN([C@@H](C)CO)C(=O)c2cccc(NC(=O)Nc3ccc4c(c3)OCO4)c2O[C@@H]1CN(C)S(C)(=O)=O returned EWS-Fli inh -10.
Screening C[C@@H]1CN([C@H](C)CO)S(=O)(=O)c2ccc(-c3ccccc3F)cc2O[C@@H]1CN(C)Cc1cncnc1 returned EWS-Fli inh -6.
COc1ccc(C(=O)c2c(C(F)(F)F)oc3c2C(=O)c2ccccc2C3=O)cc1 was read as Peg3 prom inh 99*, Shn3 3UTR inh 97*, ABHD5 PLIN5 PPI -12 and TRPM1 prom inh 105*.
`Cc1ccc(NC2=C/C(=N/S(=O)(=O)c3cccs3)c3ccccc3C2=O)cc1C` gave Peg3 prom inh -64, PAX8 reporter 10, Shn3 3UTR inh -5, ABHD5 PLIN5 PPI 3, EWS-Fli inh -1 and TRPM1 prom inh -22.
For CCNC(=S)NNC(=O)c1cc(-c2ccc(OCC)cc2)nc2ccccc12 the results were Peg3 prom inh -28, Shn3 3UTR inh 8, ABHD5 PLIN5 PPI -6, EWS-Fli inh 71* and TRPM1 prom inh 22.
For NC(Cc1ccc(C(F)(F)F)cc1)c1csc(NC(=O)Nc2ccccc2)n1 (stereo not given) the results were Peg3 prom inh 94*, PAX8 reporter -4, Shn3 3UTR inh -5, ABHD5 PLIN5 PPI -4 and EWS-Fli inh -5.
For C/C(=N\Nc1nc2ccccc2[nH]1)c1ccccn1 the results were Peg3 prom inh -95, PAX8 reporter 68*, Shn3 3UTR inh 81, ABHD5 PLIN5 PPI -7, EWS-Fli inh 22 and TRPM1 prom inh 54.
COc1ccc(-c2cc(NC=O)c3ncc(-c4cc(OC)c(OC)c(OC)c4)n3c2)cc1 was read as Peg3 prom inh -1, PAX8 reporter 72*, Shn3 3UTR inh -1, ABHD5 PLIN5 PPI -5 and EWS-Fli inh 42.
Nc1cc(Nc2ccccc2)c2nonc2c1[N+](=O)[O-] was read as Peg3 prom inh 25, PAX8 reporter 28, Shn3 3UTR inh -10, ABHD5 PLIN5 PPI 3, EWS-Fli inh -8 and TRPM1 prom inh -6.
`CCCNC(=O)N1C[C@@H]2[C@H](c3ccccc31)[C@H](CO)N2Cc1cc(F)ccc1F` gave PAX8 reporter 0 and EWS-Fli inh 5.
For COc1ccc(NS(=O)(=O)c2cccc(C(=O)NN=Cc3ccc(OC)c(O)c3)c2)cc1 the results were Peg3 prom inh -14, PAX8 reporter -9, Shn3 3UTR inh -10, ABHD5 PLIN5 PPI -5, EWS-Fli inh 7 and TRPM1 prom inh 4.
Screening CCCNC(=O)Nc1ccc2c(c1)C(=O)N(C)C[C@@H](OC)[C@H](C)CN(Cc1cncnc1)[C@H](C)CO2 returned EWS-Fli inh 1.

Screening data: PubChem BioAssay, several laboratories
